For nine compounds, outcome and AC50 results are on record in PubChem BioAssay (EPA / NIEHS).

Several values for one entry are separate records, joined by “and”; a condition that tells them apart may be missing. Equal entries are not always repeated. Results filed as inconclusive are left out. Activity calls are given as the source filed them. The calls were made as follows: active = hit-call score of the fitted dose curve at least 0.9, where 1 is the maximum; inconclusive = response in the unintended direction; inactive = score below 0.9.

One may read the AC50 as the concentration at which the activity in the assay is half-maximal.

Cellular tumor antigen p53 (Homo sapiens), sequence (P04637 whole entry, looked up): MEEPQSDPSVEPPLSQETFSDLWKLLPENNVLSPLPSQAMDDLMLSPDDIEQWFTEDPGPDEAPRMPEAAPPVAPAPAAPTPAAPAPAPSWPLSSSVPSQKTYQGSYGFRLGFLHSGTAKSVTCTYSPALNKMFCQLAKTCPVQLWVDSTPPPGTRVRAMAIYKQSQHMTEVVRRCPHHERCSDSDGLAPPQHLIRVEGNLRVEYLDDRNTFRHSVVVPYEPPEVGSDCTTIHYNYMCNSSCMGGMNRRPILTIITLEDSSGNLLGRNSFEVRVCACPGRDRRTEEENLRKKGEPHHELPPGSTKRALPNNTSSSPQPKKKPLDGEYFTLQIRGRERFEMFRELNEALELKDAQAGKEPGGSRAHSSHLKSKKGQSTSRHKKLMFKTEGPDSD

In the test the target is Cellular tumor antigen p53 (Homo sapiens) (UniProt P04637). The test can be described thus: TOX21_p53_BLA_p3_ratio: Tox21 HCT-116 p53 Agonism Beta-lactamase Assay, Ratio, Phase 3 (AID 2283596). The procedure, abridged:
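HCT116 p53-bla cells (4000/well) given compound in DMSO (217-fold dilution) after 5 h, incubated 16 h at 37C. CCF4-AM substrate 2 h at room temperature; 460/530 nm emission ratio, gain fitted against DMSO.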
As to `c1ccc(Nc2cccc3ccccc23)cc1`, the outcome was inactive.

With `Oc1c(Cl)cc(Cl)c(Cl)c1Cl`, the AC50 is 17 µM (active) and 27.1 µM (active).

For `CCCCC1C(=O)N(c2ccccc2)N(c2ccccc2)C1=O`, the outcome was inactive.

As for `CC(C)=CCCC(C)=CC#N`, the result was inactive.

`COc1ccc(C(=O)c2ccccc2)c(O)c1`: the outcome was inactive.

For `O=C(O[C@@H]1Cc2c(O)cc(O)cc2O[C@@H]1c1cc(O)c(O)c(O)c1)c1cc(O)c(O)c(O)c1`, the outcome was inactive.

`c1ccc2c(c1)[nH]c1ccccc12`: the outcome was inactive.

Turning to `CCCCC(=O)O`, the result was inactive.

Turning to `CC(C)OC(=O)c1ccccc1`, the result was inactive.
